# B1: usp_38_diff_out_16_25_193 (protein)
# chain: NVEALLRAHDALGRAAGYVVRARELGESPEARELLREAIRALREALRILREELRIPEEVARRIEEAIERAERLLEAGEPVEEVIEALEEAIDLAAAALAA
# B2: usp_38_diff_out_16_25_201 (protein)
# chain: EVEALLEAHDHLGDAAGYVLRAKESEDEEERKRLLREALESLRRALDILRERLHIPEEEAERIEALIEEAERLLEEGAPFEEVIAVVEEAIDLAAEALAR
# B3: usp_38_diff_out_16_109_186 (protein)
# chain: SEQAESDRLLAEAAIANFKALAADARAEAARLKAKGASQAVIDAYNALADTATAAAAALEAALAAGEDLRATLDAQWDAVGAAAAAARDLREAETAARSA
# B4: usp_38_diff_out_16_109_171 (protein)
# chain: SADEEADRLLAEAAIRNLRALAEAAEAELEKLEARGASPEVLAAYRDLAELARRAAEEIERALEEGRDLRETTDREWDRVGAAAARAAELRRAEARRRSA
# B5: usp_38_diff_out_16_25_197 (protein)
# chain: SVEALLEAHDLIGRAAGYVLRARESEDPEEQRKLLREALEHLEEALKLLEEKLKIDPEKAKEIKKLIEEAKKLLEEGAPIEEVIAVVEKAIDLAVDALNE
# B6: usp_38_diff_out_16_25_189 (protein)
# chain: SVEALLKAHEELGEAAGYIVQARENKDKPEARELLKKAIESLEKALEILEKELKIDEKVAKEIREKIERARKLLEEGKPVEEVIKELEEALDLAIEALAK
# B7: usp_38_diff_out_16_109_179 (protein)
# chain: SAQAEADRAFAEAAIANFEALAADAEAELARLKARGASPEVLAAYQALADTARAAAAALRAALAAGEDLRAATNAKWDEVGAKAAEAAELRRAEVRRRSA
# B8: usp_38_diff_out_16_109_172 (protein)
# chain: SADAEADRLLAEAAIENLRALAEEARRELERLEAKGASEEVLAAYRALAETAEAAAATIEAALAAGKDIRATTDAQWDAVGAAAARASELREAEARARSA
# B9: usp_38_diff_out_16_25_188 (protein)
# chain: NVEALLEAHHHLGLAAGYIVLAKEHKDSEKAREYLEKAIEHLEEALRILEEELNIDEETAEEIRKLIEKAKKLLKEGAPVEEIIKLLEEAIDLMAKALAE
# B10: usp_38_diff_out_16_25_199 (protein)
# chain: NVEALLKAHDELGKAAGYILEAREHLDSPEVKELLEKAIEHLEEALKIMKEELKIPQETAKKIQELIEKAKKLLEEGADPEEVIKALEEAIDAAADALAS
# B11: usp_38_diff_out_16_25_190 (protein)
# chain: NVEALLRAHDELGRAAGYIVLAREHADSPEVKELLREAIESLERALRIAEEELHIPEEVAEKVKKLIEEAKKLLEEGADPEEVIKKLEEALDLLAEALAE
# B12: usp_38_diff_out_16_25_202 (protein)
# chain: EVEALLRAHDELGEAAGYILRARESEDEEERKKLLREALESLEKALDIMKKELKIPEEVAKKIQELIDEAKEKLEAGAPFEEVIKLLEEAIDLAAEALAA
# B13: usp_38_diff_out_16_13_187 (protein)
# chain: SELEKLLKKLEELTKKAEEKKKELEKLIKEGAPKEEIREKLEELRELLIEAAGTILEIRNLMVEKANEEQRKKAREKLKEAEEKLNEAINLYVEKELELA
# B14: usp_38_diff_out_16_109_176 (protein)
# chain: SAQAEADRAFAEAVVANLRALAEDAEARLARLEARGASPAVLAAYRDLADTARAAAAALEEAIAAGEDLRAIANAQWDRVGAAAARAADLLRAEVDARSA
# B15: usp_38_diff_out_16_37_203 (protein)
# chain: SAAEVEALMARLREAVERARELIERARRAIEEGADEAEIERLLEEATRALEEAGRALAEILLLDPARYPEARALYDETAARFGEVVAEARDARRERRARA
# B16: usp_38_diff_out_16_109_185 (protein)
# chain: AAQREADRALAEAAIANFRALAAEARARAAALRARGAPQAVIDAYDDLAATADAAAAALEAALAAGEDLRAAVDREWDAVGAAAAAAEALRRAATAARSA
# B17: usp_38_diff_out_16_109_177 (protein)
# chain: SAQEEADREYAEAVIKNLKELAKEAKERLKKLEEKGASEEVLKAYKELAETAKKAAERLEKALKAGEDLRKIADEEWDKVGAAAAKAAEILREEVRKKSE
# B18: usp_38_diff_out_16_25_196 (protein)
# chain: EVEALLRAHDEIGRAAGLVLRAREEEDPERQRELLREALEHLRRALEILREELRVDEETARELEELIERAERLLEEGAPAEEVIAVIEEAIDLAVDALAE
# B19: usp_38_diff_out_16_25_194 (protein)
# chain: EVEALLKAHDEIGWAAGKLLEAKESKDPEEQKKLLEEALKHLEKALKILKEELKIDEETLKKIEELIKKAKKLLKEGAPFEEVIKTLEEAIDLAVDALNK
# B20: usp_38_diff_out_16_109_182 (protein)
# chain: AAEEEAARLLAEASIANFEALAEEARAQLAKAQARGASPEVLAALQDLADTARAAAAAIRRALEAGEDLRAVTDAQWDAVGAAAARANRLREAETDARSA
# B21: usp_38_diff_out_16_25_192 (protein)
# chain: SVEALLRAHDLLGEAAGYILEAKEHKDSPKARELLEKAIKSLEEALRVMKEELKIDEEKAEEIEKLIKEAKKLLKEGAPVEEVIKVLEEAVDKAADALAE
# B22: usp_38_diff_out_16_109_180 (protein)
# chain: SAEAEADKAYAEAVIANLEALAKAAEAELKKLKARGASPEVLAAYQALRDTAKAAAATLKAALAAGEDLRAIADAQWDAVGAAAAAAAALRRAEVAARSA
# B23: usp_38_diff_out_16_25_200 (protein)
# chain: SVEALLEAHDHLGEAAGHILRAKESKDEEEKKKLLEEAIKHLEKALKIMKEKLKIPEEVAEEIEKKIERAKKLLEEGAPFEEVIKELEEAIDLAAKALAA
# B24: usp_38_diff_out_16_109_175 (protein)
# chain: SAQAEADRAFAEAAIANFRSLAADARARLARLEARGASPEVLAAYADLAATATAAAAALEAALAAGEDLRAAANAAWDAVGAAAARAARLLQEEVRRRSA
# B25: usp_38_diff_out_16_109_173 (protein)
# chain: SQQAEGDRLFAEAAAANFRSLAEDAEAALARAKERGASPEVLAALQDLADTAKAAADTIEKTIADGGDLRATTDAQWDAVGAAAARADAIRRAEARARSD
# B26: usp_38_diff_out_16_109_181 (protein)
# chain: SAEEEAAREYAEAAVANFRALAADAEARLARLEARGASPEVLAAYRDLAATARAAAAALEAAIAAGEDLRAAADAQWDAVGAAAARAAEIRRAEVRRRSA
# B27: usp_38_diff_out_16_25_195 (protein)
# chain: SVEALLRAHDLIGRAAGLVLRARESEDPEEQRRLLEEAIRHLEEALELLKEELKIDEETAEKIEKLIEEARRLLEEGAPFEEVIKVLEEAIDLAVDALAK
# B28: usp_38_diff_out_16_25_191 (protein)
# chain: SVEALLRAHDKLGEAAGYILQAKEKKDSEEARKLLEKAVKALEEALKILVEELKIDPKDAEEIEKLIKEAKKLLKEGAPVEEVIKVLEKAVDAAAKALAK
# B29: usp_38_diff_out_16_109_178 (protein)
# chain: SAEDEANVEYAKAVIENLEKLAEEAEAELKRLQARGASAEVLAAYQKLADLAKEAAERLKKALAEGKDLRAIADEEWDRVGAAAAEAAELRQQEVRARSA
# B30: usp_38_diff_out_16_109_183 (protein)
# chain: SADEEAARLLAEASIKNFRNLAKEAQAALAKAQARGASADVLAALQDLADTAKAAAERIEKAIKEGKDLLAVTNAEWDAVGAAAARARELREAETRARSA
# B31: usp_38_diff_out_16_109_184 (protein)
# chain: SADEEADRLLAEASIKNFRDLSKDARAEAERLKARGASQAVIDAYNELAKTAEAAAEEIEKALEAGEDLRAVTDAQWDKVGAAAKKANDLRRAEARARTA
# B32: usp_38_diff_out_16_109_174 (protein)
# chain: SAQEEADREYALAVIENLKKLAKEAEEELKKLKARGASEEVLKAYEELAKTAKEAAKALEEALKAGEDLRAIANEKWDEVGKKAAEAAELLREEVRRRSA
# Molecular target: T1, USP38, Q8NB14
# T1 chain: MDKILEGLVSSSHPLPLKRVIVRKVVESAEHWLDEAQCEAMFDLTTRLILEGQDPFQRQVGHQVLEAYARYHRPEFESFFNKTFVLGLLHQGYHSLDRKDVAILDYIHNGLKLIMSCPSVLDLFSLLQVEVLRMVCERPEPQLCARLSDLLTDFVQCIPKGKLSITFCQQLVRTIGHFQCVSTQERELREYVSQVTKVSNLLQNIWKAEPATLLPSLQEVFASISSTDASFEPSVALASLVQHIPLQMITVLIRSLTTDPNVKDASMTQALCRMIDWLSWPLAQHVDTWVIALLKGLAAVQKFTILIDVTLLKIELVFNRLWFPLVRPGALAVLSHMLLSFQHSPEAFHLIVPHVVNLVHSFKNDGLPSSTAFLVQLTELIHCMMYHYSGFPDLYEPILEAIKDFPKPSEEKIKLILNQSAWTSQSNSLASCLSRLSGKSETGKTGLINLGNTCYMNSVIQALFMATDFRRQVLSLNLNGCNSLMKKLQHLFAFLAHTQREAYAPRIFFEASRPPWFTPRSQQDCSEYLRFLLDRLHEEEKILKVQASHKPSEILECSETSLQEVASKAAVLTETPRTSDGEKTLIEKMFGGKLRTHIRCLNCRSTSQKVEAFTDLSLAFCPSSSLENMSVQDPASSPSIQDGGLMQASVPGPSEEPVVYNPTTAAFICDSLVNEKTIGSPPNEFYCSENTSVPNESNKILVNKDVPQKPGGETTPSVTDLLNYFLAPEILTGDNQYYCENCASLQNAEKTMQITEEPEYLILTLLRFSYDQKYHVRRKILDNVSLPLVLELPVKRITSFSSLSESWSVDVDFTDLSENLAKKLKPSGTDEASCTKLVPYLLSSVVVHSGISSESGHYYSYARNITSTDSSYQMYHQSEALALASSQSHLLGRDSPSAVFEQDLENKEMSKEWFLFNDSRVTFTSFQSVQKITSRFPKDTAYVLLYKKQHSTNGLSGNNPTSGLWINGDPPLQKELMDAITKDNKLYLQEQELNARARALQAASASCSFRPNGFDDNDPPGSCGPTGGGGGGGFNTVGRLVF
# Assay: median log2 fold change of GCK-ALFA target abundance (FLAG IP / Myc IP barcode read proportion) (log2 ratio); each designed protein is fused to an ALFA-tag nanobody in HEK293 cells to bring the named protein to FLAG-tagged glucokinase (GCK); Myc marks an untargeted standard; higher = target protein stabilised (more abundant)
# Details: target protein: 3xFLAG-MCP-GCK-ALFA reporter; HEK293 landing pad (RPLP)
# Summary of the method: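 HEK293 landing-pad cells received a recombined binder library fused to the ALFA nanobody and were induced with 2 μg mL^−1 doxycycline, then transfected with a plasmid encoding a FLAG-tagged target and a Myc-tagged standard. Lysates were collected after 48 h for anti-FLAG and anti-Myc immunoprecipitation, and the circular RNA barcodes were reverse transcribed, amplified and sequenced. Target abundance for each binder is the median log2 ratio of FLAG to Myc barcode read proportions. Barcodes had to reach a proportion of at least 10^−7 in both replicates, each binder needed at least 3 barcodes per replicate, a pseudocount of 10^−6 was applied, and the two replicates were pooled.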
row,Binder,median log2 fold change
1,B1,0.174
2,B2,0.237
3,B3,0.0614
4,B4,-0.352
5,B5,0.179
6,B6,0.371
7,B7,-0.0762
8,B8,-0.0926
9,B9,0.00197
10,B10,0.324
11,B11,0.107
12,B12,0.316
13,B13,-0.622
14,B14,0.125
15,B15,-0.344
16,B16,-0.358

row,Binder,median log2 fold change
1,B17,0.0634
2,B18,0.215
3,B19,0.00535
4,B20,0.0957
5,B21,0.243
6,B22,-0.191
7,B23,0.457
8,B24,-0.756
9,B25,-0.0935
10,B26,-0.515
11,B27,0.188
12,B28,0.0845
13,B29,0.375
14,B30,-0.397
15,B31,-0.0394
16,B32,-0.105

# — the supplement of paper PMC12632987
